Source: PubChem BioAssay (National Center for Advancing Translational Sciences (NCATS))
PTHR1 agonist = qHTS for PTHR1 Agonists: Primary Screen; AID 743266, 2014; Potency, µM (titrated, usually from 115 µM), for the others: at the top dose activation, hits mostly activators; HEK293 GP2 PTHR1 cells, GloSensor cAMP luminescence, 1 h; Parathyroid hormone/parathyroid hormone-related peptide receptor (Homo sapiens), Q03431; 410,000 compounds, 0.075% hits; note: nearly all actives have a fitted effect of over 55% in size
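HEK-293-derived GP2 cells expressing PTHR1 and a GloSensor cAMP reporter, 3,000/well, plated overnight, given luciferin plus IBMX (each 0.5 mM as added) for 1 h at 37 °C, then compound for 1 h at 37 °C. Luminescence was read after 15 min at room temperature.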
12-LOX inh = Primary qHTS assay for inhibitors of human arachidonate 12S-lipoxygenase (ALOX12): Round 2; Polyunsaturated fatty acid lipoxygenase ALOX12 (Homo sapiens), P18054; purified 12hLO, xylenol orange hydroperoxide absorbance; Potency, µM (titrated, usually from 108 µM), inactives show at the top dose activity change, negative = inhibition, usual class: inhibitors; 580,000 compounds, 1.1% hits; note: % is set by controls: 0 for no effect and ±100 for the full control effect
Target sequence (P18054 whole entry, looked up): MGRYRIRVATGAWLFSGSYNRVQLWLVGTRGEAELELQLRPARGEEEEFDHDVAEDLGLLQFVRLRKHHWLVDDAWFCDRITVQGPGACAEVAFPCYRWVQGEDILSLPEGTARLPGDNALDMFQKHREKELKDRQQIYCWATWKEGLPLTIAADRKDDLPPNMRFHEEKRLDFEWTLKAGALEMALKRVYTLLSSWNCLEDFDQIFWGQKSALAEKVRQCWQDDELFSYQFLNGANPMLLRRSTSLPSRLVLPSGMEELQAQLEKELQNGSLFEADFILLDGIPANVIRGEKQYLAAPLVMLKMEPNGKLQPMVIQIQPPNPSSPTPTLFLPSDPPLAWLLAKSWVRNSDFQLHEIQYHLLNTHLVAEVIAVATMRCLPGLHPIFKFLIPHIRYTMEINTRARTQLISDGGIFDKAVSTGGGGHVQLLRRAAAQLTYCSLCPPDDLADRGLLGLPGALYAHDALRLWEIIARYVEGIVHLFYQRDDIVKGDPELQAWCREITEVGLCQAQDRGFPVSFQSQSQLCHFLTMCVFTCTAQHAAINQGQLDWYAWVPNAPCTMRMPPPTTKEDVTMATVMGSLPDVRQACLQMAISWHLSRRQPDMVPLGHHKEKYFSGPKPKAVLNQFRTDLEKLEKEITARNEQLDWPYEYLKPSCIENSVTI
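Hydroperoxide product was detected by ferrous iron/xylenol orange as the 573 to 405 nm absorbance ratio. Arachidonic acid at 40 uM (final) was turned over for 30 min at room temperature by 150 nM human 12hLO, pH 7.0 Hepes buffer, after 15 min compound preincubation.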
GLP-1R inv ag = qHTS of GLP-1 Receptor Inverse Agonists (Inhibition Mode); Glucagon-like peptide 1 receptor (Homo sapiens), P43220; HEK293 GLP-1R CRE-luciferase, luminescence, 24 h; GLP-1R form is constitutively active; Potency, µM (titrated, usually from 38.3 µM), without a hit: at the top dose activity change, negative = inhibition, most hits filed as inhibitors; 410,000 compounds, 1.6% hits; AID 624417, 2012; note: % is set by controls: 0 for no effect and ±100 for the full control effect; nearly all actives have a fitted effect of over 55% in size
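Luminescence readout: a drop in cAMP-driven luciferase signal flags inverse agonism at a constitutively active GLP-1R stably expressed in HEK293. Compound exposure lasted 24 hr at 37 deg C, 5% CO2.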
GLP1R ag = qHTS of GLP-1 Receptor Agonists; Glucagon-like peptide 1 receptor (Homo sapiens), P43220; HEK293 GLP-1R CRE-luciferase, luminescence, 4-6 h; cells express a hypersensitive GLP-1R form; Potency, µM (doses to about 45.6 µM), for inactives: top-dose activation, actives largely listed as activators; 380,000 compounds, 0.007% hits; AID 624172, 2012; note: % of control where 0% means no effect
GRP78 ERSR act = qHTS for Inducers of the Endoplasmic Reticulum Stress Response (ERSR) in Human Glioma: qHTS; Potency, µM, inactives show at the highest dose activation, most hits filed as activators; AID 602332, 2012; 420,000 compounds, 0.02% hits; U87-MG GRP78 promoter luciferase reporter, 16 h; note: series mostly up to about 76 µM; % of control where 0% means no effect; nearly all actives have a fitted effect of over 35% in size
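Stably transfected U87-MG human glioma cells carrying a GRP78-based luminescent sensor were seeded at 1000 cells/well, pin-dosed with compounds and incubated 16 h. Luciferase reagent was then added, and end-point luminescence was read after 10 min at room temperature.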
GLS inh = qHTS for Inhibitors of Glutaminase (GLS); Glutaminase kidney isoform, mitochondrial (Homo sapiens), O94925; GLS enzymatic activity, qHTS titration; Potency, µM (series often up to 45.5 µM), without a hit: at the top dose activity change, negative = inhibition, usual class: inhibitors; 410,000 compounds, 0.21% hits; note: % is set by controls: 0 for no effect and ±100 for the full control effect
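hKGA; 45 mM KH2PO4 pH 8.2 + 0.02% Tween-20; cpd via pin tool; 1 mM Gln soln; GluOx/HRP/Amplex Red; RT 30 min; fluor. t0 & final.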
Numbers without * were called inactive; i = inactive; u = inconclusive; x = not tested or not shown; ! = not active in a repeat; [ ] = dose if it differs, or a comment. Rows were chosen to be rich in hits. Some 2.3% of all compounds tested hit in one or more screens of this group. Calls come from the whole dose curve; as a rule, active = well fitted curve in the direction sought with a large enough effect; inconclusive = small, poorly fitted or top-dose-only effect, or another doubt; inactive = no such curve, though single readings can be large; an effect the other way counts as inactive or inconclusive. Potency is the fitted concentration of half-maximal effect.

SMILES	PTHR1 agonist	12-LOX inh	GLP-1R inv ag	GLP1R ag	GRP78 ERSR act	GLS inh
COc1cccc(C2C(C#N)=C(N)OC3=C2C(=O)CC(C)(C)C3)c1 (stereo unspecified)	x	12.0%	x	x	x	x
COc1cc2cc(C(=O)N[C@@H](C)C(=O)Nc3ccc4c(c3)OCO4)n(C)c2c(OC)c1OC	x	-1.5%	x	x	x	x
O=c1[nH]c2ccc(NCc3ccc(-c4ccc(Br)cc4)o3)cc2[nH]1	i	10µM*	12.3%	x	-3.6%	2.7%
C=NC(C(=O)NC1C(=O)N2C1SC(C)(C)C2C(=O)O)c1ccccc1 (stereo unspecified)	x	x	x	0.4%	-3.7%	28.2µM*
Cc1ccc(CN2CCC(C(=O)Nc3cccc(-c4cccc(F)c4)c3)CC2)o1	i	u	u	4.8%	1.1%	-2.4%
O=C(N/N=C/c1c(Cl)nc2ccccn2c1=O)c1cccnc1	i	3.16µM*	7.7%	-3.4%	-13.5%	-1.8%
O=C(CNc1ccc2ccccc2c1)N/N=C/c1ccc([N+](=O)[O-])o1	i	-9.6%	14.8%	5.2%	-0.8%	0.0%
O=c1cc(N2CCOCC2)oc2c(-c3cccc(F)c3)nccc12	x	1.1%[176 µM]	x	x	x	x
NC(=S)NN=C1CSSC1	-21.9%	x	u	0.5%	35.5µM*	20.0%
COc1ccc(C)cc1NS(=O)(=O)c1ccc(NC(=O)CN(c2cc([N+](=O)[O-])ccc2C)S(C)(=O)=O)cc1	i	-3.9%	1.78µM*	-10.6%	-0.5%	12.2%
CN1C(=O)c2ccccc2NC1c1cc2ccccc2[nH]c1=O (stereo unspecified)	x	7.08µM*	x	x	x	x
COc1ccc(-c2cn(-c3ccc(C)c(C)c3)c(=S)[nH]2)cc1OC	-23.3%	28.2µM*	20.0%	6.4%	0.3%	u
COc1ccc2[nH]cc(CCNc3cc(-c4ccccc4C(F)(F)F)ncn3)c2c1	x	u	x	x	-0.5%	x
CN1CCN(c2ccc(NC(=O)COc3cccc4ccccc34)cc2)CC1	i	3.0%	10µM*	14.0%	1.9%	-2.9%
COC(=O)CN1CCN(CCC(C)C)CC1	x	-2.1%	x	x	x	x
O=C(C1CCC(Cn2c(=S)[nH]c3ccccc3c2=O)CC1)N1CCN(c2ccccc2)CC1 (stereo unspecified)	-31.7%	4.8%	3.55µM*	-10.6%	-1.9%	30.6%
COc1ccc(/C=C2/CCn3c2nc2cc(Cl)ccc2c3=O)cc1O	x	1.78µM*	x	x	x	x
NC(=O)C1CCN(C(=O)CCc2nc3sc4c(c3c(=O)[nH]2)CCCC4)CC1	-16.0%	17.8µM*!	3.4%	-3.6%	-2.4%	-20.2%
CC1(c2ccc(O)cc2)NC(=O)N(c2ccccc2)N1 (stereo unspecified)	i	u	3.16µM*	3.3%	5.4%	u
CCCC1CCC(c2ccc(-c3ccc(OC(F)F)c(F)c3)cc2)CC1 (stereo unspecified)	x	3.9%	x	x	x	x
CC(Oc1ccccc1)C(=O)N1CCN=C1SCc1cccc(F)c1 (stereo unspecified)	-14.6%	21.1%	u	-1.5%	-0.4%	-5.1%
